Test results: PubChem BioAssay (NCI)
This is part of a sample that, as a whole, favours compounds with a hit. Of some 83,000 tested, about 20% had one in any assay.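 Method: cells in 96-well plates; compound added at one concentration; 48 h incubation; percent growth measured; values under 10 scored active.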 Unmarked numbers belong to inactive results. Activity calls are given as the source filed them.

What follows are molecules tested on SF-539 CNS (assay: NCI-60 one-dose screen, 48 h (100 = growth as untreated, 0 = no growth, -100 = all killed)). Conditions: 10 µM unless noted.

Row | SMILES | growth
1 | CCCCC/C(=C\c1ccccc1)C1OC(C)C(C)O1 (centres undefined) | 99.7%
2 | COc1ccc2c(c1)c(-c1nc(-c3c[nH]c4ncccc34)cs1)cn2CCNC(=O)OC(C)(C)C | 66.5%
3 | COc1cc(/C=C/c2cc(/C=C/c3ccc(O)c(OC)c3)n(-c3ccccc3)c(=O)n2)ccc1O | 79.5%
4 | CCN1CCN(C(=O)[C@]23CC[C@@H](C)[C@H](C)[C@H]2C2=CC[C@@H]4[C@@]5(C)C/C(=C/c6cccc(OC)c6OC)C(=O)C(C)(C)[C@@H]5CC[C@@]4(C)[C@]2(C)CC3)CC1 | 58.5%
5 | COc1cc2c(cc1-c1c(C)noc1C)ncc1nc(C3CCCCC3)n([C@@H](C)COC(F)F)c12 | 31.6%
6 | CC(=O)OC[C@]12CC[C@@H](/C(C)=N/O)[C@@H]1[C@H]1CC[C@@H]3[C@@]4(C)CCCNC(C)(C)[C@@H]4CC[C@@]3(C)[C@]1(C)CC2 | 79.5%
7 | Brc1cnc2[nH]cc(-c3nnc(-c4ccccc4)o3)c2c1 | 89.6%
8 | COc1ccc2[nH]c(-c3ccc(Cl)cc3)cc(=O)c2c1 | 99.9%
9 | CCN1CCN(C(=O)[C@]23CCC(C)(C)C[C@@H]2C2=CC[C@@H]4[C@@]5(C)C/C(=C/c6ccncc6)C(=O)C(C)(C)[C@@H]5CC[C@@]4(C)[C@]2(C)CC3)CC1 | -96.4% (active)
10 | COc1ccc(/C=C(\C#N)c2cc3ccccc3n2S(C)(=O)=O)cc1 | 79.1%
11 | Cc1ccc(S(=O)(=O)Nc2ccc(-c3cc(-c4cccc(F)c4)c(C#N)c(=O)[nH]3)cc2)cc1 | 90.1%
12 | N#CC1=C(N)Oc2c(c(N)nn2-c2ccccc2)C1c1ccc(Cl)cc1 (centres undefined) | 98.4%
13 | C=C(C)[C@@H]1CC[C@]2(CN)CC[C@]3(C)[C@H](CC[C@@H]4[C@@]5(C)CCC(=O)NC(C)(C)[C@@H]5CC[C@]43C)[C@@H]12 | 75.2%
14 | CC1(C)[C@@H](O)CC[C@]2(C)[C@H]3CC[C@@H]4[C@H]5[C@H](C(=O)/C=C/c6ccc(C(F)(F)F)cc6)CC[C@]5(CO)CC[C@@]4(C)[C@]3(C)CC[C@@H]12 | 55.1%
